This is a sample that favours compounds with a hit; in the whole collection about 5.2% have one here.
PLK1 PBD block: qHTS for Inhibitors of PLK1-PDB (polo-like kinase 1 - polo-box domain): Primary Screen; Plk1 PBD binding of FITC phosphopeptide, fluorescence polarization; Potency, µM, for the others: max response, negative = inhibition, most hits filed as inhibitors; 360,000 tested, 2.8% active; further: series mostly up to about 57 µM; nearly all actives have a fitted effect of over 65% in size
Target sequence (P53350 whole entry, looked up, the tested form may be a part): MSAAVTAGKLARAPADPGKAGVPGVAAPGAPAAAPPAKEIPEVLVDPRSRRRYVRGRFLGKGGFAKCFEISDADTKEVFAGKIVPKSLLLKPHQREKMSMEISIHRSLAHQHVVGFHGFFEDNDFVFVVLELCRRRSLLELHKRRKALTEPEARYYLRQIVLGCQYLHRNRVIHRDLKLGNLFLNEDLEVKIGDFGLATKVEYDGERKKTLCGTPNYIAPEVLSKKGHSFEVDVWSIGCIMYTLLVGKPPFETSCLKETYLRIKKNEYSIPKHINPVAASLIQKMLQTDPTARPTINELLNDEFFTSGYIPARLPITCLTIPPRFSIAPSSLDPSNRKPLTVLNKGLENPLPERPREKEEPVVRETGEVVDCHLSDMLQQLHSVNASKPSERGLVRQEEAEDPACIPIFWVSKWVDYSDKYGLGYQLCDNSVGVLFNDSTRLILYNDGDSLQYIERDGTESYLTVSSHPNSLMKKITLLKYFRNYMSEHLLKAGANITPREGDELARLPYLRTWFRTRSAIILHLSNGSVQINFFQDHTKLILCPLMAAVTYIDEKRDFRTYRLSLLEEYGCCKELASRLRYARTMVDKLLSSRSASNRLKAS
Sfp PPTase inh: qHTS Assay for Inhibitors of Bacillus subtilis Sfp phosphopantetheinyl transferase (PPTase); 4'-phosphopantetheinyl transferase ffp (Bacillus subtilis), Q9F4F7; Biochemical Sfp PPTase activity, qHTS; Potency, µM, without a hit: largest response in the series, negative = inhibition, most hits filed as inhibitors; 310,000 tested, 3.5% active;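 further: the enzyme is Sfp with the accession as filed and its product quenches rhodamine fluorescence; 0% = enzyme reaction without inhibitor and -100% = no enzyme wells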
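Sfp 15 nM + cpd, 15 min RT; start w/ rhodamine-CoA 5 uM, BHQ-2-YbbR 12.5 uM (final); 50 mM Hepes pH 7.6, 10 mM MgCl2, 0.01% NP-40, 0.01% BSA; read 525/598 nm at 0 and 30 min.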
TrxR1 substrate: qHTS Assay for Substrates of Mammalian Selenoprotein Thioredoxin Reductase 1 (TrxR1): qHTS; Thioredoxin reductase 1, cytoplasmic (Rattus norvegicus), O89049; purified TrxR1 substrate turnover, NADPH consumption readout; Potency, µM (highest dose often 114 µM), for the others: at the highest dose activity change, negative = substrate turnover; 390,000 tested, 0.01% active; AID 588456, 2011; further: nearly all actives have a fitted effect of over 50% in size
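Rat TrxR1, dispensed at 90 nM, was prereduced with 400 uM NADPH (final) for 5 min at ~22 deg C, then incubated with compound 15 min before 400 uM selenite. A first-read NADPH fluorescence drop versus no-compound background flagged substrates.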
VDR inhibitor: Inhibitors of the vitamin D receptor (VDR): qHTS; Vitamin D3 receptor (Homo sapiens), P11473; VDR-SRC2-3 peptide fluorescence polarization, 2 h; AID 504847, 2011; Potency, µM, inactives show max response, negative = inhibition, hits mostly inhibitors; 400,000 tested, 0.93% active
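Reagent solutions, kept cold and dark, are dispensed first; compounds are then pinned in at 23 nl, plates briefly spun, and incubated 2 h at ambient temperature. Inhibition of VDR–SRC2-3 peptide binding is read by fluorescence polarization.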
mIDH1 inhibitor: qHTS for Inhibitors of mutant isocitrate dehydrogenase 1 (IDH1): qHTS. AID 602179, 2012. IDH1-R132H enzyme, NADPH consumption, diaphorase/resazurin fluorescence. Potency, µM (highest dose often 76.6 µM), for inactives: at the top dose activity change, negative = inhibition, most hits filed as inhibitors. 390,000 tested, 0.093% active; further: nearly all actives have a fitted effect of over 65% in size
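IDH1-R132H (0.5 ug/mL dispensed) in pH 7.5 Tris buffer was preincubated 30 min with compound, then given a substrate mix of 0.016 mM NADPH and 2 mM alpha-KG for 80 min at room temperature; remaining NADPH was read by diaphorase/resazurin fluorescence.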
TrxR1 inh: qHTS Assay for Inhibitors of Mammalian Selenoprotein Thioredoxin Reductase 1 (TrxR1): qHTS. Potency, µM (series often up to 114 µM), without a hit: at the top dose activity change, negative = inhibition, actives largely listed as inhibitors. 390,000 tested, 1% active. recombinant rTrxR1, NADPH fluorescence consumption, selenite substrate. AID 588453, 2011. Thioredoxin reductase 1, cytoplasmic (Rattus norvegicus), O89049; further: nearly all actives have a fitted effect of over 65% in size
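Rat TrxR1 (90 nM in the dispensed reagent) was pre-reduced with 400 uM NADPH for 5 min at room temperature, then incubated with compound for 15 min. After 400 uM selenite was added, NADPH fluorescence (Ex 340/Em 450 nm) was followed for 8 min.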
The depositor's hits bear a star; ? = inconclusive; . = not tested or not shown; ! = not confirmed by another sample; [ ] = dose if it differs, or a comment. The call rests on the fitted dose curve; in most records, active means well fitted curve in the direction sought with a large enough effect; inconclusive means small, poorly fitted or top-dose-only effect, or another doubt; inactive means no such curve, though single readings can be large; an effect the other way counts as inactive or inconclusive. Unless noted, on the % scale 0 is the no-effect control and ±100 the full control effect; potency means the concentration at half of the fitted maximal effect.

SMILES	PLK1 PBD block	Sfp PPTase inh	TrxR1 substrate	VDR inhibitor	mIDH1 inhibitor	TrxR1 inh
Cc1ccc(NC(=O)Cn2c(O)c(N=NC(N)=O)c3ccccc32)cc1	-1%	8%	-4%	-3%	4%	7%
Cc1ccc(S(=O)(=O)CC(=O)N(CCCN2CCOCC2)c2nc3c(F)cccc3s2)cc1	4%	.	-5%[57.1 µM]	-3%	-10%	-6%[57.1 µM]
COc1ccc(OC)c(/C=C2\SC(=S)N(C(C(=O)O)c3ccccc3)C2=O)c1 (stereo not drawn)	-29%	56µM*	-2%	?	0%	10%
COc1ccc(-c2ccc(-c3nc4c(c(=O)[nH]c(=O)n4Cc4ccccc4)n3C)o2)c([N+](=O)[O-])c1	-5%	10µM*	6%[57.1 µM]	6%	4%	7%[57.1 µM]
COc1ccc(CNC(=O)C2CCN(C(=O)[C@@H]3Cc4ccccc4CN3)CC2)cc1	6µM*	7%	4%[57.1 µM]	?	-17%	2%[57.1 µM]
O=C(CCCN1C(=O)/C(=C\c2ccccc2)SC1=S)Nc1ccc(C(=O)O)cc1	-21%	7%	-6%	?	-8%	?
O=C(Nc1ccccc1C(F)(F)F)NC1(C(=O)N2CCOCC2)CCCCC1	6.7µM*	.	-1%	?	2%	?
CC(C)CN1CN(Cc2ccco2)CNC1=S	-9%	11%	-7%	17%	8%	-23%
CCOC(=O)CN(Cc1cc(OC)cc(N(C)C)c1OC)C(=O)C1CC(CO[Si](C)(C)C(C)(C)C)=CN1C(=O)OC(C)(C)C (stereo not drawn)	.	-1%	-11%	-11%	.	-3%
Cc1ccc(C2(C(F)(F)F)NC(=O)N3N=C4CCCCCN4C3=C2C#N)cc1 (stereo not drawn)	-6%	4%	4%[11.4 µM]	12%	3%	19%[11.4 µM]
O=C(NCCCN1CCCC1=O)c1ccc2c(c1)NC(=O)C(N1CCOCC1)S2 (stereo not drawn)	-8%	71µM*	10%	-20%	1%	15%
O=C(CSc1ncnc2c1nnn2Cc1ccccc1F)N1CCN(c2ccccc2)CC1	-5%	13%	-7%	7%	3%	-8%
CC(C(=O)Nc1ccc2c(c1)OCCO2)c1ccc([N+](=O)[O-])cc1 (stereo not drawn)	30µM*	-1%	-5%	-3%	3%	6%
CCOC(=O)c1c(N)ssc1=S	6.7µM*	22µM*	4%	-26%	2%	-22%
CC(C)NS(=O)(=O)c1ccc2[nH]c3nc(SCC(=O)Nc4ccc(F)c(F)c4)nnc3c2c1	.	.	5%	12%	.	11%
CC(=O)N1CCC[C@@]2(CCN(C(=O)Nc3cccc(C#N)c3)C2)C1	.	16%	.	5%	.	.
Cc1ccc2nc(CCl)[n+]([O-])c(-c3ccccc3)c2c1	3.4µM*	6%	-1%	?	11%	?
Cc1ccc2c(c1)cc(CN(Cc1ccco1)C(=O)COc1ccccc1)c1nnnn12	24µM*	0%	7%	-9%	9%	6%
Cc1ccc(NC(=S)Nc2ccc3[nH]c(=O)[nH]c3c2)cc1	19µM*	?	-4%	?	-3%	-30%
CC(C)CCNCC(O)CON=C1c2ccccc2-c2ccccc21 (stereo not drawn)	1%	35µM*	-2%[57.1 µM]	8%	12%	30%
S=c1[nH]nc(-c2ccc(Cl)cc2Cl)n1-c1ccc2c(c1)OCCO2	27µM*	45µM*	4%[57.1 µM]	-6%	1%	?
COc1ccc(/C(O)=C2/C(=O)C(=O)N(CCCN3CCOCC3)C2c2ccc(Cl)cc2)cc1 (stereo not drawn)	-29%	.	.	.	11%	.
CCOc1ccccc1/C=N/Nc1nc2c(N)ncnc2n1[C@H]1O[C@@H](CO)[C@H](O)[C@@H]1O	-6%	56µM*	-6%	0%	1%	-10%
CCOC(=O)c1c(NC(=O)CN(CC)CC)sc2c1CCC2	2%	2%	4%	-13%	2%	-2%
CCOC(=O)c1c(CSc2ccc(C)cc2)n(C)c2cc(Br)c(O)c(CN(C)C)c12	-1%	56µM*	-6%	-27%	5%	12%
SMILES	PLK1 PBD block	Sfp PPTase inh	TrxR1 substrate	VDR inhibitor	mIDH1 inhibitor	TrxR1 inh
COc1ccc(-n2nc3c(c2NC(=O)CCl)CSC3)cc1	-24%	16%	16%	-20%	13%	14µM*
O=C(O)c1ccc(NC(=S)NC(=O)c2ccc3ccccc3c2)cc1	?	-2%	3%	-12%	-1%	?
CC(=O)Nc1sc(-c2ccc(Cl)cc2)nc1-c1ccccc1	-4%	20%	-1%	-17%	-3%	6%
COc1ccc(CNc2oc(-c3ccc(COc4ccc(Cl)cc4)o3)nc2C#N)cc1	.	.	9%	5%	1%	11%
COc1cc(NC(=S)Nc2ccc(Br)cc2Cl)c(OC)cc1Cl	-26%	50µM*	-13%	-20%	6%	?
O=c1cc(NCCc2ccccc2)c2ccccc2o1	24µM*	-1%	10%[57.1 µM]	-14%	18%	21%[57.1 µM]
CCOc1ccc(S(=O)(=O)N2CCN(c3nc(-c4ccccc4)nc4ccccc34)CC2)cc1	.	.	3%	5%	.	30%
COc1cc(OC)cc(C(=O)NCc2ccc3c(c2)OCO3)c1	-4%	10%	7%[57.1 µM]	-7%	-1%	4%[57.1 µM]
Nn1cnnc1N/N=C/c1ccc(Cl)cc1Cl	4%	56µM*	-1%	24%	17%	6%
Cc1[nH]n(-c2ccccc2)c(=O)c1C(c1cccc([N+](=O)[O-])c1)c1c(C)[nH]n(-c2ccccc2)c1=O	24µM*	-12%	-8%	56µM*	-4%	?
Cc1ccc(S(=O)(=O)N2CCN(c3nc(-c4cncs4)nc4ccccc34)CC2)cc1	.	.	7%	-6%	.	11%
NC(CSC(c1ccccc1)(c1ccccc1)c1cccc2ccccc12)C(=O)O (stereo not drawn)	27µM*	.	3%[11.4 µM]	?	13%	-14%[11.4 µM]
Cc1nn(-c2ccccn2)c2c1-c1nc(N)sc1CC2	.	.	-19%	.	.	?
COc1cccc(/C=C2/CCC(CN(C)C)C2=O)c1 (stereo not drawn)	3.4µM*	.	9%[11.4 µM]	40µM*	-13%	1.1µM*
NC(=S)Cc1nc2n(n1)Cc1ccccc1-2	?	56µM*	-10%	-26%	5%	-9%
Cc1ccc(S(=O)(=O)NN2C(=O)/C(=C/c3cccs3)SC2=S)cc1	?	79µM*	-6%	-15%	-6%	-2%

Screening data: PubChem, National Center for Advancing Translational Sciences (NCATS)
